GLP1R inv ag: qHTS of GLP-1 Receptor Inverse Agonists (Inhibition Mode). Glucagon-like peptide 1 receptor (Homo sapiens), P43220. HEK293 GLP-1R CRE-luciferase, luminescence, 24 h; GLP-1R form is constitutively active. hit rate 1.6% among 410,000. Potency, µM (series often up to 38.3 µM), inactives show at the top dose activity change, negative = inhibition, usual class: inhibitors; also: % is scaled to controls: 0 for no effect and ±100 for the full control effect; nearly all actives have a fitted effect of over 55% in size
Target sequence (P43220 whole entry, looked up): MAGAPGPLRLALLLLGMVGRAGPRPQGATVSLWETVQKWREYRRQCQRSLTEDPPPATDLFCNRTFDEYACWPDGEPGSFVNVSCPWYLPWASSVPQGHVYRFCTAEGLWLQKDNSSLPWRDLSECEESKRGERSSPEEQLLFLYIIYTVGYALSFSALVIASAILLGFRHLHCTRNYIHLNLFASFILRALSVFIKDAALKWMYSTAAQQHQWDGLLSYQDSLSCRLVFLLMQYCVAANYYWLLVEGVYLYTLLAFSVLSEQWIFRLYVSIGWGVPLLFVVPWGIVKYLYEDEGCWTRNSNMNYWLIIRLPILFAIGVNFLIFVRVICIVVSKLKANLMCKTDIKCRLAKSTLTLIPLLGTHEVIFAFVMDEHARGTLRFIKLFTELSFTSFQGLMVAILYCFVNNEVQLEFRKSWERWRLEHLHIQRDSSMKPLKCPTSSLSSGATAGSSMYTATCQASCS
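Seeding at 200 cells/uL, 12 h culture, 24 hr compound treatment, then luciferase reagent and a luminescence read; cells are HEK293 stably expressing a constitutively active GLP-1R plus cAMP-responsive luciferase.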
PTHR1 agonist: qHTS for PTHR1 Agonists: Primary Screen. HEK293 GP2 PTHR1 cells, GloSensor cAMP luminescence, 1 h. Potency, µM (doses to about 115 µM), without a hit: at the highest dose activation, actives largely listed as activators. hit rate 0.075% among 410,000; also: nearly all actives have a fitted effect of over 55% in size
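HEK-293-derived GP2 cells expressing PTHR1 and a GloSensor cAMP reporter, 3,000/well, plated overnight, given luciferin plus IBMX (each 0.5 mM as added) for 1 h at 37 °C, then compound for 1 h at 37 °C. Luminescence was read after 15 min at room temperature.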
GLP1R cytotox: qHTS of GLP-1 Receptor Inverse Agonists: Cytotox Screen. HEK293 cAMP-luciferase reporter cells, luminescence, 24 h. Potency, µM (titrated, usually from 38.3 µM), for inactives: top-dose activity change, negative = inhibition, hits mostly inhibitors. hit rate 0.13% among 410,000;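 also: loss of luciferase light is scored as toxicity; % is scaled to controls: 0 for no effect and ±100 for the full control effect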
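Seeding density was 200 cells/uL; after overnight-length (12 h) culture, 23 nL compounds went on for 24 h at 37 °C. Readout used a luciferase detection reagent, luminescence taken after 12 min at room temperature.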
GLP1R ag: qHTS of GLP-1 Receptor Agonists | hit rate 0.007% among 380,000 | HEK293 GLP-1R CRE-luciferase, luminescence, 4-6 h; cells express a hypersensitive GLP-1R form | Glucagon-like peptide 1 receptor (Homo sapiens), P43220 | Potency, µM (top dose mostly 45.6 µM), for inactives: top-dose activation, actives largely listed as activators; also: % of control where 0% means no effect
RGS4 inhibitor: Inhibitors of Regulator of G Protein Signaling (RGS) 4: qHTS; Regulator of G-protein signaling 4 (Homo sapiens), P49798; Transcreener GDP fluorescence polarization, RGS4-accelerated GTP hydrolysis; Potency, µM (series often up to 114 µM), for the others: top-dose activity change, negative = inhibition, hits mostly inhibitors; hit rate 0.039% among 390,000; AID 504845, 2011; also: % is scaled to controls: 0 for no effect and ±100 for the full control effect; nearly all actives have a fitted effect of over 75% in size
Target sequence (P49798 whole entry, looked up): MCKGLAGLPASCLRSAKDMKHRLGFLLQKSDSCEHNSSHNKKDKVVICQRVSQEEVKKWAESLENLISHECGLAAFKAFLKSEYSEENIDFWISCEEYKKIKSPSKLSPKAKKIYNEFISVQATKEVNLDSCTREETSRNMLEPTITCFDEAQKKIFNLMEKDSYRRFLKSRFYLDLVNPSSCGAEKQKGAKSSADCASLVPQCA
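MLSMR compounds (23 nl, pin-transferred) preincubated 10 min at room temperature with a 500nM (2x) first reagent, then RGS4 at 900nM (2x) plus Transcreener GDP mix added; fluorescence polarization (620/688 nm) read before and after 90 min at 30 °C.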
GCN5L2 inh: qHTS Assay for Inhibitors of GCN5L2; Histone acetyltransferase KAT2A (Homo sapiens), Q92830; GCN5L2 HAT assay, ThioGlo1 CoA-SH fluorescence; Potency, µM (titrated, usually from 58.9 µM), for inactives: at the highest dose activity change, negative = inhibition, actives largely listed as inhibitors; hit rate 0.21% among 390,000; also: % is scaled to controls: 0 for no effect and ±100 for the full control effect
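qHTS, 1536-well. 20nM enzyme, pH 7.5 HEPES/EDTA/Tween-20 buffer; 15 min compound preinc., RT. Start: 75uM H3(1-25), 70uM AcCoA, 50uM ThioGlo1. Read Ex340/Em540 at t=0 (autofluorescence flag) and t=20 min.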
Numbers without * were called inactive; i = inactive; ? = inconclusive; / = not tested or not shown; [ ] = dose if it differs, or a comment. A selection: hits, their analogues and other compounds. The true share with any hit is near 1.8%. Calls follow the shape of the dose curve; as a rule, active = well fitted curve in the direction sought with a large enough effect; inconclusive = small, poorly fitted or top-dose-only effect, or another doubt; inactive = no such curve, though single readings can be large; an effect the other way counts as inactive or inconclusive. Potency is read from the fitted curve at half-maximal effect.

SMILES	GLP1R inv ag	PTHR1 agonist	GLP1R cytotox	GLP1R ag	RGS4 inhibitor	GCN5L2 inh
CCCCc1nc(NCCNC(=O)c2ccccc2)c(C#N)c2c1CSC(C)(C)C2	8.9µM*	-8%	?	-34%	14%	-8%
CC(C)(C)c1ccc(C(=O)NCc2nnc(SCC(=O)N3CCCC3)o2)cc1	4%	-6%	-4%	-7%	/	/
CCCCCCCCCCCCCC[C@@H](O)[C@@H](O)[C@@H](N)CO	/	/	/	/	/	40%
CCC(C)NC(=O)c1ccc(CSCc2ccccc2Cl)o1 (stereo not given)	?	-10%	6%	25%	0%	-1%
CC(=O)Nc1cccc(C(=O)N2CCN(S(=O)(=O)c3ccc(C4CCCCC4)cc3)CC2)c1	5µM*	-27%	-16%	10%	-15%	/
CC1CCN(CC(=O)Nc2cccc(C(=O)Nc3cccc(C(F)(F)F)c3)c2)CC1	3.2µM*	-15%	?	16%	0%	-10%
Cc1ccc(C(=O)Nc2ccc3ccccc3c2)cc1	5µM*	-34%	-13%	0%	11%	2%
Nc1cc2c3c(cccc3c1)C(=O)N(CCN1CCCC1)C2=O	?	i	0%	-8%	15%	-21%
O=C(Nc1ccc(F)cc1)c1cc(S(=O)(=O)Nc2ccc(F)cc2)cs1	10µM*	i	-30%	-17%	3%	-11%
O=C(O)c1ccccc1Nc1cccc(OCc2ccc3ccccc3n2)c1	1%	-8%	9%	-7%	?	28µM*
CCOc1ccc(NC(=O)c2ccc(N3CC4CC(C3)c3cccc(=O)n3C4)c(NC(=O)c3cccnc3)c2)cc1 (stereo not given)	9%	-3%	-8%	2%	-15%	-3%
CCCC1=Nc2cc(C(=O)NC3CCCCC3)ccc2Sc2ccc(C)cc21	0.79µM*	?	?	/	5%	-16%
CCC(c1nnnn1CCc1ccccc1)N(Cc1ccco1)Cc1cc2c(C)ccc(C)c2[nH]c1=O (stereo not given)	11µM*	i	-25%	1%	-1%	-9%
O=C(Nc1nc(-c2cccs2)cs1)c1ccc(S(=O)(=O)N2CCCCC2)cc1	?	-90%	-12%	-12%	-14%	-9%
CCC(C)C1NC(=S)N(Cc2ccccc2)C1=O (stereo not given)	?	i	69%	7%	-39%	-5%
Cc1ccc(CS(=O)(=O)Cc2ccc(C(=O)NCCc3ccc(Cl)cc3)o2)cc1	7%	i	0%	/	-9%	-12%
Cc1ccc(-c2ccc(/C=C3\SC(N4CCOCC4)=NC3=O)o2)cc1	4.5µM*	-6%	71%	5%	?	-11%
Cc1ccc(C)c(C(Nc2ccccc2)c2ccc3ccc(C)nc3c2O)c1 (stereo not given)	5.6µM*	-26%	12%	/	/	/
O=C(c1ccc(OC2CCN(CCc3ccccc3)CC2)cc1)N1CCCC1	?	7%	-3%	11%	-48%	-15%
C[N+]1(C)CCC(OC(=O)CC(O)(c2ccccc2)C2CCCC2)C1 (stereo not given)	/	/	/	-4%	/	/
S=C(NCc1ccccc1)Nc1cccc(Cl)c1	?	i	10µM*	-1%	-10%	0%
O=S(=O)(c1ccc(Cl)c(Cl)c1)c1snnc1-c1ccccc1	7.1µM*	-11%[57.5 µM]	?	-5%	-30%	0%
Cc1nn(-c2ccccc2)c(Cl)c1C(=O)NC1CCCCC1	3%[7.66 µM]	-12%	0%[7.66 µM]	15%	28%	-6%
CCOC(=O)c1nn(-c2ccc3c(c2)CCN3C(C)=O)cc1O	11µM*	-22%[57.5 µM]	-17%	0%	5%	?
CCCCNC(=O)c1sc2nc(C)cc(COC)c2c1-n1cccc1	8.9µM*	-10%	-19%	-6%	-28%	-10%
SMILES	GLP1R inv ag	PTHR1 agonist	GLP1R cytotox	GLP1R ag	RGS4 inhibitor	GCN5L2 inh
CC1CCCC2(C1)NC(=S)N(c1ccccc1)N2 (stereo not given)	5µM*	-12%	-31%	3%	?	-5%
Cc1ccc(C(=O)NC2(C(F)(F)F)NC(=O)N(c3ccc(Cl)cc3)C2=O)cc1 (stereo not given)	5.6µM*	-8%	-10%	-4%	-8%	0%
COc1ccccc1NC(=O)c1ccc(S(=O)(=O)N(C)c2ccccc2)cc1	?	-14%	11%	6%	-21%	-6%
Cc1ccc(CNC(=O)c2ccc(CSCc3ccc(Cl)cc3)o2)cc1	10µM*	i	3%	/	-12%	-6%
CN(Cc1cccc2ccccc12)C(=O)c1cc(COc2c(F)cccc2F)on1	10µM*	i	-18%	10%	-14%	-7%
Cc1ccc(F)c(C2C3C=CCCC3(C)C(=O)N2Cc2ccccc2)c1 (stereo not given)	/	/	/	/	1%	/
CCOc1ccc(CN2CCN(Cc3cc4c(cc3Cl)OCO4)CC2CCO)cc1 (stereo not given)	7.9µM*	i	-15%	27%	5%	-7%
Cc1cc(/C=N/Nc2ncnc(N)c2[N+](=O)[O-])c(C)n1-c1ccccc1	2.2µM*	-54%	?	-6%	-13%	-10%
Clc1ccc(Cn2c3c(c4ccccc42)CCc2cc4ccccc4nc2-3)cc1	/	/	/	/	-5%	/
COc1ccccc1NC(=O)N(Cc1ccccc1)c1ccccn1	7.1µM*	-15%[57.5 µM]	13%	1%	18%	-6%
CC(C)(C)c1cc(NC(=O)COC(=O)c2ccccc2)n(-c2ccccc2)n1	?	i	3%	4%	/	/
COc1cccc(CN(C)C(=O)C(Cc2ccccc2)NC(=O)c2ccccc2)c1OC (stereo not given)	8.9µM*	-17%	-17%	7%	7%	0%
CCOC(=O)C1=C(C)N(CCCCCC(=O)O)C(=O)NC1c1ccc(Cl)cc1 (stereo not given)	3%	i	6%	1%	-11%	-4%

Screening results deposited in PubChem BioAssay by National Center for Advancing Translational Sciences (NCATS).
